Reference: PubChem BioAssay (Tox21)
Active and inactive are the calls of the source. Where a call stands in place of a potency, no number is given. The call rests on the fitted dose curve.

Each compound was assayed against Estrogen receptor (Homo sapiens) (UniProt P03372) (assay: qHTS assay to identify small molecule agonists of the estrogen receptor alpha (ER-alpha) signaling pathway in the presence of an antagonist (AID 1259383; further: nearly all actives have a fitted effect of over 15% in size)). Details: VM7Luc4E2 cells, ERE-luciferase, +ICI-182,780, 22 h; series mostly up to 92.4 µM.
Estrogen receptor (Homo sapiens), sequence (P03372 whole entry, looked up): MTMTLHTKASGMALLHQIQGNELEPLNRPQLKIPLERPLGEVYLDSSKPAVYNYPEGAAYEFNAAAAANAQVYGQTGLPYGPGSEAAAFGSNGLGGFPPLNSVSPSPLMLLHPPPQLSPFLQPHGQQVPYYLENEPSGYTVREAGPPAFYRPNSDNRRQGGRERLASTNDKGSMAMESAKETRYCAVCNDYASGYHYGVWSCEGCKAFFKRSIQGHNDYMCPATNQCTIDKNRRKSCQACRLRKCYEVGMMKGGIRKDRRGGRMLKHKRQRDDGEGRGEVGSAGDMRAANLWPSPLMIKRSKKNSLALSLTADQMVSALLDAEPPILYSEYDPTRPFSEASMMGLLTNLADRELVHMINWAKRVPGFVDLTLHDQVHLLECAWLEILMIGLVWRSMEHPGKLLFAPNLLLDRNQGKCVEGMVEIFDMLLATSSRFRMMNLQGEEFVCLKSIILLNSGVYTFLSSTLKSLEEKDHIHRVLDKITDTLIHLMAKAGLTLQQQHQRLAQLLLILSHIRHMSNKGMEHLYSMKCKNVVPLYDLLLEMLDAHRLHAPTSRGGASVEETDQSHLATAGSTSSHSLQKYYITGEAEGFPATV
Excerpt: National Center for Advancing Translational Sciences [NCATS] NIH Chemical Genomics Center [NCGC] U.S. Environmental Protection Agency [EPA] National Institutes of Environmental Health Sciences [NIEHS] National Toxicology Program [NTP] Assay overview: Estrogen receptor (ER), a member of nuclear hormone receptor plays an important role in development, metabolic homeostasis and reproduction. Two subtypes of ER, ER-alpha and ER-beta, have similar expression patterns with some uniqueness in both types. Endocrine disrupting chemicals (EDCs) and their interactions with steroid hormone receptors like ER causes disruption of normal endocrine function. Therefore, it is important to understand the effect of environmental chemicals in ER signaling pathway. For identifying ER agonists, VM7Luc4E2 cell line has been used in the current assay. VM7Luc4E2 cell line (provided by Denison MS, University of California) endogenously expresses full-length ER-alpha and is stably transfected with a plasmid containing four estrogen responsive elements (ERE) upstream of a luciferase reporter gene. This current screening for measuring luciferase reporter gene activity using VM7Luc4E2 cells against Tox21 10K library collection is a confirmation study on agonist mode screening in presence of ER-antagonist (ICI-182,780) at 10.0nM final concentration.
Assay Protocol Summary: VM7Luc4E2 cells were cultured in phenol red free assay medium containing 10% charcoal stripped FBS for 5 days prior to the assay. The cells were dispensed at 4,000 cells in 4uL of assay medium per well into white wall/solid-bottom 1536-well plates (Corning Life Sciences, Corning, NY) using a Multidrop Combi (Thermo Fisher Scientific Inc., Waltham, MA) dispenser. After the assay plates were incubated at 37C and 5% CO2 for 24hr, 1uL of 10.0nM (final concentration) ICI-182,780 or assay buffer was added using two separate tips of Flying Reagent Dispenser (FRD, Aurora Discovery, San Diego, CA). Then 23nL of compounds dissolved in DMSO at 15 concentrations and positive controls or DMSO only was transferred to the assay plates by a Pintool station (Wako, San Diego, CA). The assay plates were incubated at 37C and 5% CO2 for 22hr. For luciferase read, 4uL/well ONE-Glo reagent (Promega Corporation, Madison, WI) was added to each well using FRD and after 30min incubation at room temperature, luminescence signal was measured on ViewLux plate reader (PerkinElmer, Shelton, CT).
Potency means the concentration at half of the fitted maximal effect.

SMILES	Potency
NC(=O)c1ccccc1C(N)=O	inactive
O=C1c2ccccc2C(=O)C1c1ccc2cc(S(=O)(=O)O)cc(S(=O)(=O)O)c2n1	inactive
Clc1nc2ccccc2nc1Cl	inactive
Nc1ccc(C(=O)Oc2ccccc2)c(O)c1	inactive
COC(=O)/C=C/C(C)=C\C=C\C(C)=C\C=C\C=C(C)\C=C\C=C(C)\C=C\C(=O)O	inactive
CNc1ccccc1	inactive
CC(=O)c1ccc(Cl)c(Cl)c1Cl	inactive
CC(C)(C)c1cc(C=O)cc(C(C)(C)C)c1O	inactive
C(/C=C/C=C/Nc1ccccc1)=Nc1ccccc1	inactive
O=C(c1ccc(Cl)cc1)c1ccc(Cl)cc1	inactive
O=[N+]([O-])c1cccc(I)c1	inactive
O=C(O)CCc1nc2ccccc2[nH]1	inactive
COc1ccc(C(=O)Nc2ccccc2)cc1[N+](=O)[O-]	inactive
Cc1cc(C)c(C)c(O)c1	inactive
CCCc1ccc(OC)cc1	inactive
Cc1cc(C)n(CO)n1	inactive
O=C(Cl)c1cc(Cl)cc(Cl)c1	inactive
CC(COc1ccccc1)NC(C)C(O)c1ccc(O)cc1 (stereo not given)	inactive
O=C(Cl)c1ccc(F)c(Cl)c1	0.864 µM (active)
C[C@H]1C[C@H]2[C@@H]3CCC4=CC(=O)C=C[C@]4(C)[C@@]3(F)[C@@H](O)C[C@]2(C)[C@@]1(O)C(=O)COP(=O)(O)O	inactive

SMILES	Potency
Clc1cccc(C(c2ccc3nc[nH]c3c2)n2ccnc2)c1 (stereo not given)	inactive
OCCc1ccncc1	inactive
CC1=C(C)C(=O)C(CCCCC#CCCCC#CCO)=C(C)C1=O	inactive
N#CCCCC(C#N)CCC#N (stereo not given)	inactive
C=CCCC	inactive
Nc1ccc(F)cc1F	inactive
C1=COCCC1	inactive
Oc1ccc(Oc2ccccc2)cc1	41 µM (active)
CC(C)=CCC/C(C)=C/C=N/O	inactive
COc1cccc([C@H](O)C2CCN(CCc3ccc(F)cc3)CC2)c1OC	inactive
N#C[C@@H]1CC(F)(F)CN1C(=O)CNC1CC2CCC(C1)N2c1ncccn1 (stereo not given in full)	inactive
CCCCCO	inactive
CCc1cnc(C(=O)O)c(C(=O)O)c1	inactive
C=Cc1ccc(C=C)cc1	inactive
CCN(CCCCOC(=O)c1ccc(OC)c(OC)c1)C(C)Cc1ccc(OC)cc1 (stereo not given)	inactive
O=C1OC(=O)C2CC=CCC12 (stereo not given)	inactive
CCCOC(C)=O	inactive
CCCCCCCCOCCCN	inactive
OCCCO	inactive
CCC(CC)C(=O)O	inactive
